ATXN viability: viability counter-screen for ATXN expression inhibitors; S2 cells (HEK-293 line with an ATXN2-luciferase reporter) viability, CellTiter-Fluor protease fluorescence, 24 h; Potency, µM (highest dose often 56.7 µM), actives largely listed as cytotoxic; hit rate 0.49% among 400,000; AID 651635; also: nearly all actives have a fitted effect of over 40% in size
TGFb inhibitor: inhibitors of TGF-b signaling; HepG2 CAGA-GFP TGF-b/SMAD3 reporter, GFP fluorescence, 18 h; TGF-beta stimulated, 500 pg/mL final; Potency, µM (titrated, usually from 46.1 µM), inactives show at the highest dose activity, negative = inhibition, actives largely listed as inhibitors; hit rate 1.2% among 410,000; AID 588855; also: % is scaled to controls: 0 for no effect and ±100 for the full control effect; nearly all actives have a fitted effect of over 65% in size
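Inhibition was scored as loss of TGF-beta-induced (500 pg/mL final, 18 hours, 37 degrees C) GFP in HEPG2 cells carrying a CAGA-GFP reporter, in DMEM with 1% FBS. Well GFP was summed per cell; Activity was normalised to unstimulated and stimulated DMSO wells, then concentration-response fitting.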
A549 tox: A549 cytotoxicity, counter-screen for Nrf2 inhibitors; hit rate 0.16% among 390,000; Potency, µM (series often up to 46 µM), without a hit: at the top dose activity change, negative = cytotoxicity, actives largely listed as inhibitors; A549 ARE-Fluc cells, CellTiter-Fluor viability, 18-24 h; also: % is scaled to controls: 0 for no effect and ±100 for the full control effect
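Cytotoxicity counterscreen: CellTiter-Fluor fluorescence was measured in A549 ARE_Fluc cells after 18-24 h of compound exposure in a concentration series. The subsequent BugLite luminescent read reports ARE-luciferase activity.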
HepG2 tox: kills HepG2 cells in TGF-b inhibitor counter-screen; HepG2 CAGA-GFP viability, ATP luminescence, 18 h; Potency, µM (top dose mostly 46.1 µM), inactives show at the top dose activity change, negative = cytotoxicity, actives largely listed as cytotoxic; hit rate 0.76% among 410,000; AID 588856
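CellTiter-Glo luminescence gave cytotoxicity after 18 hours at 37 degrees C. The cells were HepG2 CAGA-GFP in 1% FBS DMEM, stimulated with 500 pg/mL TGF-beta after compound addition. %Activity was normalised to no-cell wells (complete cell-killing) and DMSO (no toxicity), and curves were fitted and classified.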
Nrf2 inh: inhibitors of Nrf2 signaling. A549 ARE-Fluc reporter, luciferase luminescence, 18-24 h. Potency, µM (titrated, usually from 46 µM), inactives show at the top dose activity change, negative = inhibition, usual class: inhibitors. hit rate 2.1% among 360,000; also: % is scaled to controls: 0 for no effect and ±100 for the full control effect; nearly all actives have a fitted effect of over 60% in size
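Cells were seeded and rested 2 h, then exposed to compounds for 18-24 h. CellTiter-Fluor was read first as a viability measure. BugLite was added 15 min before the final luminescent read of ARE-luciferase activity in A549 cells.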
ATXN2 expr inh: inhibitors of ATXN2 expression | HEK-293 ATXN2-luciferase reporter, luminescence, 24 h | Potency, µM (titrated, usually from 57 µM), for the others: at the highest dose activity change, negative = inhibition, most hits filed as inhibitors | hit rate 0.72% among 360,000 | AID 1745845; also: % is scaled to controls: 0 for no effect and ±100 for the full control effect; nearly all actives have a fitted effect of over 55% in size
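qHTS (up to 57 uM final) was run with 24 h compound exposure of reporter cells at 37 °C. Each well was multiplexed: SteadyGlo luminescence measured ATXN2-luciferase expression after a fluorogenic Gly-Phe-AFC viability readout (25 uM final).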
* = called active by the depositor; i = inactive; ? = inconclusive; nt = no result shown; ! = repeats disagree; [ ] = another dose, or the depositor's remark. Most compounds without a hit are left out; they make up all but 3.8% or so of the library. Calls follow the shape of the dose curve; as a rule, active = well fitted curve in the direction sought with a large enough effect; inconclusive = small, poorly fitted or top-dose-only effect, or another doubt; inactive = no such curve, though single readings can be large; an effect the other way counts as inactive or inconclusive. Potency is read from the fitted curve at half-maximal effect.

SMILES	ATXN viability	TGFb inhibitor	A549 tox	HepG2 tox	Nrf2 inh	ATXN2 expr inh
CC1(C)c2[nH]c3ccccc3c2C[C@H]2C(=O)N(Cc3ccccc3F)C(=O)N21	i	?	?	-34.3%	23.1µM*	?
Oc1ccc(Cl)cc1Sc1cc(Cl)ccc1O	?	8.91µM*	-7.5%	-124.3%	-23.5%	?
COc1cccc(CSc2nc(-c3ccccc3OC)nc3c2Cc2c(CO)cnc(C)c2O3)c1	?	31.5%	-11.6%	-1.0%	?	?
COc1ccc(NP(=O)(Oc2ccc(Cl)cc2)Oc2ccc(Cl)cc2)cc1OC	i	20µM*	-6.6%	-47.2%	?	-22.0%
CC(C)NS(=O)(=O)c1ccc(OCC(=O)N2CCN(Cc3ccc4c(c3)OCO4)CC2)c(Cl)c1	i	?	-16.3%	-23.4%	?	-24.4%
COc1cc2c(cc1OC)C1[C@H]3C(=CC[C@H]1OC2O)CCN3C (stereo partly specified)	i	-6.2%	-0.7%	-0.8%	-2.1%	-7.8%
CCN1/C(=C/C=C/C2=[N+](CC)c3ccccc3C2(C)C)C(C)(C)c2ccccc21	7.94µM*	?	nt	-78.8%	nt	nt
NNc1ccccc1	i	nt	nt	nt	nt	9.3%
Cc1ccc(C)c(N2CCN(c3ncnc4onc(C)c34)CC2)c1	i	?	-17.2%	-22.1%	13µM*	?
CCCCOP(=O)(OCCCC)C(Nc1ccc(C(=O)OCC)cc1)c1ccncc1 (stereo unspecified)	i	?	-0.3%	-25.0%	-7.3%	-17.1%
CCOC(=O)[C@]12Cc3cc(C)ccc3[C@H]1N(CCC(=O)OC)C(=O)c1ccccc12	17.8µM*	nt	nt	nt	nt	-28.6%
CCCCC[C@H]1CCCCC[C@H](O)C[C@@H](O)[C@H](O)/C=C/C(=O)O1	i	nt	nt	nt	nt	-22.7%
C[C@]12CC[C@H]3[C@@H](CCC4=CC(=O)CC[C@@H]43)[C@@H]1CC[C@@H]2OC(=O)CCc1ccco1	i	nt	nt	nt	nt	-9.3%
OCc1cccc[n+]1CCc1ccccc1	i	18.7%	-1.7%	30.3%	7.31µM*	3.3%
O=C(C(=O)N1CCOCC1)c1cn(Cc2c(F)cccc2Cl)c2ccccc12	i	1.8%	6.8%	4.1%	9.5%	-30.7%
O=[N+]([O-])c1ncc[nH]1	nt	nt	nt	nt	nt	-2.8%
CS(=O)(=O)c1ccc(C(=O)C2C(=O)CCCC2=O)c([N+](=O)[O-])c1	i	nt	nt	nt	nt	0.9%[116 µM]
O=C(NC1CCCCC1)N1Cc2ccccc2-n2nncc2C1	i	-4.4%	19.4%	1.6%	9.0%	9.0%
CCOC(=O)CCCc1cc[c]([Sb](=[O])([OH])[OH])cc1	nt	?	-2.0%	-8.0%	0.0%	nt
CCOc1ccc(NCc2cccn2-c2nnc(N3CCC(C(=O)NCC(C)c4ccccc4)CC3)s2)cc1 (stereo unspecified)	nt	nt	1.3%	-4.1%	14.6µM*	nt
CC12Nc3ccccc3C(=O)N1Cc1cnnn1-c1ccccc12 (stereo unspecified)	i	nt	nt	nt	nt	17.7%
CC1(C)C[C@H]2C=C(C=O)[C@]3(C=O)C[C@]3(C)[C@H]2C1	7.08µM*	?	-3.0%	10µM*	?	3.55µM*
Cc1ccccc1-[n+]1c(-c2ccccc2)cc(-c2ccccc2)cc1-c1ccccc1	12.6µM*	?	?	-31.9%	11.6µM*	?
O=C(COc1ccc2ccccc2c1)N1CCN(Cc2c[nH]c3ccccc23)CC1	?	?	-13.7%	12.6µM*	5.1%	?
O=C(O)c1sccc1Oc1ccc(F)cc1[N+](=O)[O-]	i	18.6%	-16.6%	-1.8%	23.1µM*	-0.8%
SMILES	ATXN viability	TGFb inhibitor	A549 tox	HepG2 tox	Nrf2 inh	ATXN2 expr inh
Cc1ccccc1-n1c(/C=C/c2c(C)[nH]c3ccccc23)nc2ccccc2c1=O	nt	?	?	-24.5%	20.6µM*	nt
CCCCCn1c(NC(=O)c2ccco2)c(C(=O)OCC)c2nc3ccccc3nc21	i	20µM*	?	15.8µM*	?	?
CCOc1ccc(-c2cc(C(=O)N3CCN(S(=O)(=O)c4cc(Cl)ccc4OC)CC3)[nH]n2)cc1	nt	-30.4%	-15.2%	-26.3%	?	nt
O=c1[nH]c(O)c(N=Nc2cc([N+](=O)[O-])ccc2O)c(=O)[nH]1	9.47µM*	-0.7%	23.1µM*	1.3%	-1.4%	4.2%
COc1ccc(C(=O)Oc2cccc3cccnc23)cc1S(=O)(=O)N1CCOCC1	i	12.6µM*	0.4%	12.6µM*	9.7%	-11.5%
Cc1nn(C(C)(C)C)c(C)c1/C=N/OC(=O)Nc1ccc(Cl)c(Cl)c1	i	17.8µM*	6.8%	-78.2%	1.84µM*	nt
CNC(C)Cc1ccc2c(c1)OCO2 (stereo unspecified)	i	nt	nt	nt	nt	-4.1%[116 µM]
C/C(=C\c1ccc(N(C)C)cc1)[N+](=O)[O-]	nt	?	?	10µM*	23.1µM*	31.6µM*
O=P(O)(O)c1ccccc1OCCOCCOCCOCCOc1ccccc1P(=O)(O)O	i	-4.7%	2.9%	0.9%	?	37.1%[11.3 µM]
Cc1oc2ccc(O)c(CN3CCCCCC3)c2c1C(=O)Nc1cccc(Cl)c1C	nt	?	-5.5%	-18.0%	20.9%	nt
CCN(CC)CCNC(=O)c1c(O)c2ccccc2n(Cc2ccccc2)c1=O	?	-16.7%	-9.2%	-20.3%	-33.6%	-22.2%
CC(C)COC(=O)N1Cc2ccccc2-n2nncc2C1	i	-2.7%	nt	-6.9%	nt	5.0%
CN1CCN(c2ccc([N+](=O)[O-])c(N/N=C3\CN4CCC3CC4)c2)CC1	10µM*	8.0%	20.6µM*	-22.3%	0.2%	-7.2%
CC[C@]1(O)CC[C@H]2[C@@H]3CCC4=CCCC[C@@H]4[C@H]3CC[C@@]21C	?	nt	nt	nt	nt	-23.3%
